Results: PubChem BioAssay (NCATS)
Records with an inconclusive call do not appear. Active and inactive are the calls of the source. Unless noted, the call rests on the fitted dose curve; in most records, active means well fitted curve in either direction with a large enough effect (not every such curve was filed as active); inconclusive means small, poorly fitted or top-dose-only effect, or another doubt; inactive means flat fitted curve, though single readings scatter.

Columns and labels:
[1] = molecular target: Lysosomal acid glucosylceramidase (Homo sapiens) (UniProt P04062); assay: Glucocerebrosidase-p2 (AID 348; in the data active means potency below about 10 µM; further: potency means the concentration at half of the fitted maximal effect); conditions: purified GBA, blue fluorogenic substrate, 40 min
Procedure, shortened: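 Compounds titrated from 0.6 nM upwards against 0.2 nM enzyme in pH 5.9 citric acid/KH2PO4, taurocholate, tween-20; blue fluorogenic substrate 80 uM, 40 min room temperature, stopped and read Ex 365/Em 440 for AC50.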

[2] = AP1 Signaling Pathway (AID 357); conditions: ME-180 AP-1-bla reporter, EGF-induced, beta-lactamase ratio, 5 h; at 7.69 µM (top of the series) unless noted; further: on the % scale 0 is the no-effect control and ±100 the full control effect
Procedure, shortened: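 ME-180 cells with beta-lactamase reporter under AP-1 response element, stimulated with EC50 EGF; compounds tested in titration series, 5 h at 37 °C. CCF4 substrate added 2.5 h at room temperature; 460/530 nm emission ratio gave %activity and AC50.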

[3] = molecular target: Cytochrome P450 1A2 (Homo sapiens) (UniProt P05177); assay: p450-cyp1a2 (AID 410; calls by dose curve; further: potency means the concentration at half of the fitted maximal effect); conditions: recombinant CYP1A2, luciferin-ME demethylation, luminescence; series mostly up to 57 µM
Procedure, shortened: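 Inhibition was calculated relative to 57 uM furafylline (full inhibition). The reaction used human CYP1A2 at 20nM with Luciferin-ME at its Km, 100uM, driven by an NADPH-regenerating system for 60 min at room temperature.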

[4] = NFAT Signaling Pathway (AID 444); conditions: Jurkat NFAT-bla M1, carbachol, beta-lactamase ratio, 5 h; at 7.69 µM (top of the series) unless noted;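 further: carbachol stimulus at about its EC50 of 1 µM final; on the % scale 0 is the no-effect control and ±100 the full control effect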
Procedure, shortened: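 Read-out: CCF4 FRET ratio (460 nm/530 nm) after 1 h RT dye loading, used for %activity and AC50 from titration series. Cells: Jurkat NFAT-β-lactamase/M1 line, treated with compound plus 1 uM carbachol for 5 h, 37 °C.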

[5] = Stat Signaling Pathway (AID 446); conditions: ME-180 SIE beta-lactamase reporter, IL-6 stimulated, 5 h; at 7.69 µM (top of the series) unless noted;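 further: ME-180 cervical cancer cells given 40 pM IL-6 alongside compound; SIE-controlled beta-lactamase reporter measured as 460/530 nm FRET emission ratio; on the % scale 0 is the no-effect control and ±100 the full control effect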
Procedure, shortened: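 ME-180 SIE-bla cells; overnight plating; cpd + IL-6 40 pM, 5 h, 37 C; LiveBLAzer 2.5 h RT; 460/530 nm emission ratio. Normalized to 300 pM IL-6 and 125 nM JAK inhibitor controls.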

[6] = molecular target: Glucocorticoid receptor (Homo sapiens) (UniProt P04150); assay: GR-GFP Redistribution (AID 450;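 active means compounds whose dose series gives a full or clear partial fitted curve of increased nuclear translocation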; further: potency means the concentration at half of the fitted maximal effect); conditions: U2OS GR-GFP nuclear translocation, laser cytometry, 2 h
[7] = molecular target: Glucocorticoid receptor (Homo sapiens) (UniProt P04150); assay: GR-EFC Redistribution (AID 451; calls by dose curve; further: potency means the concentration at half of the fitted maximal effect); conditions: CHO-K1 GR-EFC translocation, beta-gal luminescence, 2 h
Procedure, shortened: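 Translocation of GR-ED fusion to nuclear EA restores b-gal, read by luminescence after 1 h room-temperature detection. Engineered CHO-K1 biosensor cells, 1,000/well, exposed 2 h at 37 C to titrations up to 46 uM final.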

[8] = molecular target: Mitogen-activated protein kinase 10 (Mus musculus) (UniProt Q61831); assay: JNK3 AlphaScreen Assay (AID 530); conditions: JNK3 lysate, c-Jun phosphorylation; series mostly up to 57.1 µM;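 further: kinase came from lysate of stimulated human HepG2 cells; signal reports phosphorylation of biotinylated GST-cJun 1-79 at Ser73 with 10 µM ATP; on the % scale 0 is the no-effect control and ±100 the full control effect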
Procedure, shortened: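 Room-temperature AlphaScreen kinase assay; pre-activated HepG2 lysate as JNK3 source, biotin-GST-cJun(1-79) substrate, 10 uM ATP, compound 15 min preincubation.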

[9] = molecular target: 3',5'-cyclic-AMP phosphodiesterase 4B (Homo sapiens) (UniProt Q07343); assay: qHTS Assay for Inhibitors of PDE-IV (AID 607; active means well fitted activation curve with a large enough effect in the main read-out, with a control signal flat, not every such curve was filed as active; further: % of control where 0% means no effect); conditions: HEK293 ACTOne CNG channel cells, membrane potential fluorescence; series mostly up to 22.9 µM
Procedure, shortened: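 ACTOne HEK293 cells carry a modified cAMP-gated CNG channel and express endogenous PDE4; plated 1000 cells/well, compounds up to 22.9 uM final. Membrane-potential dye fluorescence (ex 535/em 590) was read; parental cells received 10 uM forskolin + 100 uM RO 20-1724.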

[10] = qHTS Assay for Lipid Storage Modulators (AID 1519; calls by dose curve); conditions: Drosophila S3 cells, BODIPY lipid droplet/cell ratio, laser cytometry, cells loaded with oleic acid; for activity change, negative = inhibition: at 57.5 µM (top of the series)
Procedure, shortened: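 Cells seeded at 5,000 per well were treated with compounds over a concentration series and loaded with oleic acid (400 uM, as added). Lipid droplet fluorescence (488 nm excitation, 500-530 nm channel) was read by laser-scanning cytometry and normalized to 20 uM Triacsin C.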

[11] = molecular target: Dual specificity protein kinase CLK4 (Homo sapiens) (UniProt Q9HAZ1); assay: qHTS Assay for Inhibitors of CDC-like Kinase 4 (Kinase-Glo Assay) (AID 1770; active means well fitted curve in the direction sought with a large enough effect; an effect the other way counts as inactive or inconclusive; further: on the % scale 0 is the no-effect control and ±100 the full control effect; nearly all actives have a fitted effect of over 65% in size); conditions: recombinant Clk4, Kinase-Glo ATP depletion luminescence; series mostly up to 66.7 µM
Procedure, shortened: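 Recombinant human Clk4 (25 nM) phosphorylated RS repeat peptide (100 uM) with 1 uM ATP in Tris pH 7.5/MgCl2/EGTA/DTT/Triton buffer for 4.5 h at room temperature. Residual ATP was quantified by Kinase-Glo luciferase luminescence.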

[12] = molecular target: Dual specificity protein kinase CLK4 (Homo sapiens) (UniProt Q9HAZ1); assay: qHTS Assay for Inhibitors of CDC-like Kinase 4 (ADP-FP Assay) (AID 1795; active means well fitted curve in the direction sought with a large enough effect; an effect the other way counts as inactive or inconclusive; further: on the % scale 0 is the no-effect control and ±100 the full control effect; nearly all actives have a fitted effect of over 60% in size); conditions: Transcreener ADP fluorescence polarization; series mostly up to 50 µM
Procedure, shortened: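 Recombinant human Clk4 (6.25 nM) phosphorylated RS repeat peptide (100 uM) with 1 uM ATP in Tris pH 7.5/MgCl2/EGTA/DTT/Triton buffer for one hour. ADP was quantified by Transcreener competitive fluorescence polarization against an ADP calibration curve.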

[13] = molecular target: Ubiquitin carboxyl-terminal hydrolase 1 (Homo sapiens) (UniProt O94782); assay: Inhibitors of USP1/UAF1: Pilot qHTS (AID 504865; active means well fitted curve in the direction sought with a large enough effect; an effect the other way counts as inactive or inconclusive;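 further: rhodamine fluorescence freed from ubiquitin-rhodamine substrate followed over time; top concentration of the series differs between compounds; on the % scale 0 is the no-effect control and ±100 the full control effect; nearly all actives have a fitted effect of over 35% in size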); conditions: purified USP1/UAF1, Ub-rhodamine cleavage fluorescence; series mostly up to 54.9 µM
Procedure, shortened: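 USP1/UAF1 complex (1nM) preincubated with compound 15 min at room temperature, then Ub-Rho substrate (150nM final) added. Fluorescence read kinetically at 480/540 nm, 6 reads every 60 seconds. Buffer: 50mM HEPES pH 7.8, 0.5mM EDTA, 0.1 mg/ml BSA, 1mM TCEP, 0.01% Tween-20.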

[14] = Primary qHTS for small molecule stabilizers of the endoplasmic reticulum resident proteome: Secreted ER Calcium Modulated Protein (SERCaMP) assay (AID 1508630; active means well fitted curve in the direction sought with a large enough effect; an effect the other way counts as inactive or inconclusive; further: on the % scale 0 is the no-effect control and ±100 the full control effect); conditions: SH-SY5Y GLuc-SERCaMP (Gaussia luciferase released on ER calcium loss) secretion, thapsigargin, luminescence; series mostly up to 38.4 µM
Procedure, shortened: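 GLuc-SERCaMP-expressing SH-SY5Y cells, pretreated 16 h with compound, are challenged with thapsigargin to empty ER calcium stores; after 4 h, coelenterazine is added directly to the medium and luminescence is imaged.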

[15] = molecular target: Cytochrome P450 3A4 (Homo sapiens) (UniProt P08684); assay: qHTS Assay for Activators of Cytochrome P450 3A4 (AID 885; active means well fitted curve in the direction sought with a large enough effect; an effect the other way counts as inactive or inconclusive; further: nearly all actives have a fitted effect of over 65% in size); conditions: recombinant CYP3A4, Luciferin-PPXE luminescence, 60 min; series mostly up to 57.1 µM
Procedure, shortened: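 20nM CYP3A4 + 25uM Luciferin-PPXE (=KM), 200mM KPO4; cpd 10 min RT; NADPH regen, 60 min RT; stop w/ detection buffer, 20 min; luminescence. Normalized to 57 uM ketoconazole.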

[16] = molecular target: Cytochrome P450 3A4 (Homo sapiens) (UniProt P08684); assay: qHTS Assay for Inhibitors and Substrates of Cytochrome P450 3A4 (AID 884; active means well fitted curve in the direction sought with a large enough effect; an effect the other way counts as inactive or inconclusive; further: potency means the concentration at half of the fitted maximal effect; nearly all actives have a fitted effect of over 50% in size); conditions: recombinant CYP3A4, Luciferin-PPXE luminescence; series mostly up to 57.1 µM
Procedure, shortened: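 20 nM human CYP3A4 with 25 uM Luciferin-PPXE (at KM) in 200 mM KPO4, preincubated 10 min with compound; NADPH regeneration started a 60 min RT reaction. Luciferin detected by luminescence, normalized to 57 uM ketoconazole as full inhibition.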

[17] = measured here: cell count channel max response
[18] = measured here: lipid channel max response

Sequence of Cytochrome P450 3A4 (Homo sapiens) (P08684 whole entry, looked up): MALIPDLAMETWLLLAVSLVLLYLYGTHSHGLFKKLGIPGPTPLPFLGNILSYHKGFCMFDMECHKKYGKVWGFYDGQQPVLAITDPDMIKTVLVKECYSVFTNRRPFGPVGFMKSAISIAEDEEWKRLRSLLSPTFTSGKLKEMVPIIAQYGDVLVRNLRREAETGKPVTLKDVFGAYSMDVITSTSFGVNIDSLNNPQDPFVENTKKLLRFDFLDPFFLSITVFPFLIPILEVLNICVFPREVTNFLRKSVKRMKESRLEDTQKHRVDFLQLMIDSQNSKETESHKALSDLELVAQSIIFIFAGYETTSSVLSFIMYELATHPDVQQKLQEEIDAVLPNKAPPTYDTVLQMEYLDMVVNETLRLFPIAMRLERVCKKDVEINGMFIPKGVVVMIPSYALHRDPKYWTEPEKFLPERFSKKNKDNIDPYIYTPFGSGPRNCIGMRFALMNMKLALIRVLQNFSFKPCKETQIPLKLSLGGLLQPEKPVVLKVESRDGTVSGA
Sequence of Dual specificity protein kinase CLK4 (Homo sapiens) (Q9HAZ1 whole entry, looked up): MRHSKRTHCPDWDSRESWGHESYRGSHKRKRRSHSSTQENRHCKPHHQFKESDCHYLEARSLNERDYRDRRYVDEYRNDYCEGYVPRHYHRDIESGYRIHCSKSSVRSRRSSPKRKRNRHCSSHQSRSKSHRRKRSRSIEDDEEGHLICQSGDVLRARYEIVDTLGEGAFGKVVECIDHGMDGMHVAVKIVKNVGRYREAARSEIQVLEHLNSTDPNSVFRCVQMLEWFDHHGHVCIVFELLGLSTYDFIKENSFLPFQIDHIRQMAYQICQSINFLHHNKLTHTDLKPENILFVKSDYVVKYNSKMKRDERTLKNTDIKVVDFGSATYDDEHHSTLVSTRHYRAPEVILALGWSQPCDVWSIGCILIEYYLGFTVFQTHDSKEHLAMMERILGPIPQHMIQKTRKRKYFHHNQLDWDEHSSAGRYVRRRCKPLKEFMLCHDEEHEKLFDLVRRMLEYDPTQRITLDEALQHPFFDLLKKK
Sequence of Ubiquitin carboxyl-terminal hydrolase 1 (Homo sapiens) (O94782 whole entry, looked up): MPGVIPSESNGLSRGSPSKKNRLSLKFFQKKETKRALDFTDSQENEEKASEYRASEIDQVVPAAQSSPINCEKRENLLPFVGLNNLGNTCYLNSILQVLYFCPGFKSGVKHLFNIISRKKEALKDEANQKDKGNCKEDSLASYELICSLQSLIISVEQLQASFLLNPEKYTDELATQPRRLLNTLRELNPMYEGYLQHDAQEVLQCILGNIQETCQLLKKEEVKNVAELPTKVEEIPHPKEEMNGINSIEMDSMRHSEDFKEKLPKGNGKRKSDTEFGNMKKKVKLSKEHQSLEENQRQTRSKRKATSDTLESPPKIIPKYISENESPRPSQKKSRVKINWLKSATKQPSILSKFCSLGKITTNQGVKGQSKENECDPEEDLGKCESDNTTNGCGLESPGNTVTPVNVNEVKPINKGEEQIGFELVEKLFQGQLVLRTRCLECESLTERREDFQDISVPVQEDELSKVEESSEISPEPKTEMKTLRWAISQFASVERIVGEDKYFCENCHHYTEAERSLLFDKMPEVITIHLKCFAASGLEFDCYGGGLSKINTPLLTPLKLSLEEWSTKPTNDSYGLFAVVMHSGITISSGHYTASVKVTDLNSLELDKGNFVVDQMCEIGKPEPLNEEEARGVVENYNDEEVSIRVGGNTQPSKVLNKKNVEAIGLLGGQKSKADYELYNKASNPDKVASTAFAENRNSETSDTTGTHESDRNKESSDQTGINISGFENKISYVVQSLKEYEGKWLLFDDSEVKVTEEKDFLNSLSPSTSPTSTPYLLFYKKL
Sequence of Cytochrome P450 1A2 (Homo sapiens) (P05177 whole entry, looked up): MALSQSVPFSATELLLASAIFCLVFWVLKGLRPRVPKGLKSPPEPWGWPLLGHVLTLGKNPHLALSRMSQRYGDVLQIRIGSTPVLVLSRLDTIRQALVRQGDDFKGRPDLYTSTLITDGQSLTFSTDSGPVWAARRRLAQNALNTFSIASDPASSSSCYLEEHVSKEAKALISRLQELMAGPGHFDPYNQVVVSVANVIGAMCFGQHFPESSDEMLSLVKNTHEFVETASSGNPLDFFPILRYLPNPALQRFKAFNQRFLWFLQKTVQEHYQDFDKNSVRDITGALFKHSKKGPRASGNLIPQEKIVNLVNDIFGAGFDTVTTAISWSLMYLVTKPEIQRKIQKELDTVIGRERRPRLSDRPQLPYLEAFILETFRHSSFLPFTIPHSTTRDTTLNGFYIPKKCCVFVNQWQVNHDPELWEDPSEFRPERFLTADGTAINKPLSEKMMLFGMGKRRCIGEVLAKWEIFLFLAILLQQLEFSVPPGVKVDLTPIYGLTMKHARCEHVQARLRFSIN
Sequence of Glucocorticoid receptor (Homo sapiens) (P04150 whole entry, looked up, the tested form may be a part): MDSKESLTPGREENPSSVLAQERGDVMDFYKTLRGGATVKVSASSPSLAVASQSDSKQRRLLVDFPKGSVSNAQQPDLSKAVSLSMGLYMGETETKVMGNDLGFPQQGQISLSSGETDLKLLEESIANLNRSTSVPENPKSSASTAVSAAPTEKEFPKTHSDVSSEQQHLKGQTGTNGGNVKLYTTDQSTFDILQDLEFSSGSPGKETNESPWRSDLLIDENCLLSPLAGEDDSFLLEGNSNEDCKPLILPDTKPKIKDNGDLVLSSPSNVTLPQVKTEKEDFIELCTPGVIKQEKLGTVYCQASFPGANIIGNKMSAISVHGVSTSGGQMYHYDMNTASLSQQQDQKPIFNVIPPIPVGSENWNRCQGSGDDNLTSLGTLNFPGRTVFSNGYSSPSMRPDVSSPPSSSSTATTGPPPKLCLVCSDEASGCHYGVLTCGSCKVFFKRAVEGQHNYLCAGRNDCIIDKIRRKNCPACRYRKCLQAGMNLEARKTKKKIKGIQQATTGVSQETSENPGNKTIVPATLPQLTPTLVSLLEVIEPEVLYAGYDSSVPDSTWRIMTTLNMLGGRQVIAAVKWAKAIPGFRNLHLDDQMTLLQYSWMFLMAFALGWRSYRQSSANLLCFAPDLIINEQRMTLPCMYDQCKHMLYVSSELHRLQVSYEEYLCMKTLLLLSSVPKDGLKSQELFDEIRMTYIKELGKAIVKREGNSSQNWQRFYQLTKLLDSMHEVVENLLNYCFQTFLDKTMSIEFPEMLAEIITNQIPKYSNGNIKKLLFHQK
Sequence of 3',5'-cyclic-AMP phosphodiesterase 4B (Homo sapiens) (Q07343 whole entry, looked up): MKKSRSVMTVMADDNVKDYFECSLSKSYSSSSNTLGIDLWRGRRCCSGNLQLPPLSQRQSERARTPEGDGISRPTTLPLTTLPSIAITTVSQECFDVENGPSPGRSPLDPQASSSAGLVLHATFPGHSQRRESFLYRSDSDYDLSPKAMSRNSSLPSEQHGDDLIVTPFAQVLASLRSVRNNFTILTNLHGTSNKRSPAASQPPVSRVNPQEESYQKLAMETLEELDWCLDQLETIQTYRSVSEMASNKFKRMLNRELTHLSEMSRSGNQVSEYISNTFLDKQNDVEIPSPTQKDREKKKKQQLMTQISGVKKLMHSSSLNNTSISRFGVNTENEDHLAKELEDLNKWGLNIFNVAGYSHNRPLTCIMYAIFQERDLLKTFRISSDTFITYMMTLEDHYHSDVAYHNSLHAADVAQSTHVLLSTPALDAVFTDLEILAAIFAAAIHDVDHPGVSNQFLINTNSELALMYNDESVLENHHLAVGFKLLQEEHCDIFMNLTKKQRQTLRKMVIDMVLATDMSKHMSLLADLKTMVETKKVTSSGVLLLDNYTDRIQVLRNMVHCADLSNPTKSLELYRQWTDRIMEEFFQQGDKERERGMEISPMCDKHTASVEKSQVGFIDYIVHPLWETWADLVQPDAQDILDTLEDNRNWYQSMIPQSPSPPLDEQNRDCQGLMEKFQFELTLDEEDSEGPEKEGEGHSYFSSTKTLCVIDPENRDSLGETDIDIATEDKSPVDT
Sequence of Lysosomal acid glucosylceramidase (Homo sapiens) (P04062 whole entry, looked up): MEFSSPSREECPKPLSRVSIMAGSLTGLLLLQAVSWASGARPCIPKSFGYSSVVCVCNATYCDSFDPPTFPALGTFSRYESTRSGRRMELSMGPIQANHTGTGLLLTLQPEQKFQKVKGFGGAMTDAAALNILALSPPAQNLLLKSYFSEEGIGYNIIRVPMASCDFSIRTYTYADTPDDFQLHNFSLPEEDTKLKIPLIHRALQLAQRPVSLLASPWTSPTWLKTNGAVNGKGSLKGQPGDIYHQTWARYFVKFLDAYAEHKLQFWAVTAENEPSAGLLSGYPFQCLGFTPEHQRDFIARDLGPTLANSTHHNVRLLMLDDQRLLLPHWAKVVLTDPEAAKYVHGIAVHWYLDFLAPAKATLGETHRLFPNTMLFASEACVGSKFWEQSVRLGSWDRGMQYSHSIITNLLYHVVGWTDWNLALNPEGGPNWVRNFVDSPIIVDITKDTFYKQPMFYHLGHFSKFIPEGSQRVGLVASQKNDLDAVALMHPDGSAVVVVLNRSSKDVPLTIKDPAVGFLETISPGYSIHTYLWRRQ

CCNc1ncc2nc(C)c(=O)n(CCC#N)c2n1
inactive: Potency [1] > 11.4 µM | activity change, negative = inhibition [2] -5.37% | activity change, negative = inhibition [4] 8.37% | activity, negative = inhibition [5] -4.05% | Potency [6] > 9.22 µM | Potency [7] > 46 µM | outcome [8] | Potency [9] | activity change, negative = inhibition [10] 3.22% | Potency [11] | Potency [12] | Potency [13] | Potency [14]
active: Potency [3] 12.6 µM
2.02%: max response [10, 18]
-0.74%: max response [10, 17]

CCNc1ncc2nc(C)c(=O)n(Cc3ccc(F)cc3)c2n1
active: Potency [3] 1.58 µM
inactive: activity change, negative = inhibition [2] -0.98% | activity change, negative = inhibition [4] -0.858% | activity, negative = inhibition [5] -2.29% | Potency [6] > 9.22 µM | Potency [7] > 46 µM | outcome [8] | Potency [9] | Potency [15] | activity change, negative = inhibition [10] 3.29% | Potency [12] | Potency [13] | Potency [14]
24.2%: max response [10, 18]
23.4%: max response [10, 17]

c1csc(CNc2cc(-c3ccoc3)ncn2)c1
29.6%: max response [10, 18]
active: Potency [3] 2 µM
26.5%: max response [10, 17]
inactive: Potency [1] > 11.4 µM | activity change, negative = inhibition [2] -0.901% | activity change, negative = inhibition [4] -2.52% | activity, negative = inhibition [5] 3.9% | Potency [6] > 46 µM | Potency [7] > 46 µM | outcome [8] | Potency [9] | Potency [15] | activity change, negative = inhibition [10] 5.83% | Potency [12] | Potency [13] | Potency [14]

Cn1c(=O)cnc2cnc(OCc3ccccc3)nc21
18.8%: max response [10, 17]
26%: max response [10, 18]
inactive: Potency [1] > 11.4 µM | activity change, negative = inhibition [4] 0.699% | activity, negative = inhibition [5] -10.5% | Potency [6] > 9.22 µM | Potency [7] > 46 µM | outcome [8] | Potency [9] | activity change, negative = inhibition [10] 9.09% | Potency [13] | Potency [14]

c1ccc2c(NC3CCNCC3)nc(-c3ccoc3)nc2c1
active: Potency [3] 15.8 µM
2.41%: max response [10, 18]
inactive: Potency [1] > 11.4 µM | activity change, negative = inhibition [2] 8.91% | activity change, negative = inhibition [4] 5.13% | activity, negative = inhibition [5] 7% | Potency [6] > 46 µM | Potency [7] > 46 µM | outcome [8] | activity change, negative = inhibition [10] 0.038% | Potency [13] | Potency [14]
5.08%: max response [10, 17]

Cn1c(=O)c(-c2cccs2)nc2cncnc21
inactive: Potency [1] > 11.4 µM | activity change, negative = inhibition [2] 16% | activity change, negative = inhibition [4] 2.85% | activity, negative = inhibition [5] -17.1% | Potency [6] > 9.22 µM | Potency [7] > 46 µM | outcome [8] | Potency [9] | Potency [15] | activity change, negative = inhibition [10] 2.77% | Potency [12] | Potency [13] | Potency [14]
18.7%: max response [10, 17]
active: Potency [3] 1.26 µM | Potency [16] 7.94 µM
19.2%: max response [10, 18]
